# Screening results (PubChem)
# Only some compounds are listed: those with a hit (about 0.92% of all), similar ones and a draw of the others.
# MEP2 TOR yeast – yeast TOR pathway MEP2-GFP modulation. S. cerevisiae MEP2-GFP strain, flow cytometry GFP, 3 h; 100% = DMSO control level. GFP response vs DMSO, % at 10 µM. 330,000 tested, 0.51% active. AID 2016;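 active = GFP response versus DMSO above a set limit, roughly screen mean plus 3 SD, cut at about 180% in these data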;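 also: median GFP fluorescence of the barcode-gated MEP2-GFP cells per well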
# CIT2 TOR yeast – alters CIT2-GFP fluorescence in TOR pathway yeast screen | S. cerevisiae CIT2-GFP strain, flow cytometry, 3 h; 100 means same as DMSO wells | GFP response vs DMSO, % at 10 µM | 320,000 tested, 0.065% active;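 active = GFP response relative to DMSO above a set limit, near the screen mean plus 3 SD, cut at about 150% in these data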;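 also: ratio of well median GFP fluorescence to mean of DMSO wells on the plate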
# RPL19A-GFP yeast – alters RPL19A-GFP fluorescence in TOR pathway yeast screen | S. cerevisiae RPL19A-GFP strain, flow cytometry, 3 h; stronger effect = lower value | percent response vs DMSO, % at 10 µM | 330,000 tested, 0.3% active;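 active = percent response vs DMSO below 50%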;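 also: median channel GFP fluorescence of the barcoded RPL19A-GFP strain; lower means less RPL19A-GFP as with rapamycin TOR inhibition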
# LAP4-GFP MLPCN – modulators of TOR pathway LAP4-GFP in S. cerevisiae; S. cerevisiae LAP4-GFP multiplex, flow cytometry GFP, 3 h; median GFP as percent of DMSO wells; GFP response vs DMSO, % at 10 µM; 320,000 tested, 0.34% active;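 active = GFP response vs DMSO above a set limit, about the screen mean plus 3 SD, cut at about 150% in these data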
# AGP1-GFP MLPCN – alters AGP1-GFP fluorescence in TOR pathway yeast screen. S. cerevisiae AGP1-GFP multiplex flow cytometry, 3 h; GFP as percent of DMSO wells. GFP response vs DMSO, % at 10 µM. AID 2066. 320,000 tested, 0.02% active;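 active = GFP response relative to DMSO above a set limit, near screen average plus 3 SD, cut at about 150% in these data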;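 also: median GFP channel fluorescence of the gated AGP1 strain per well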
# LAP4 cherry2 – yeast LAP4-GFP modulation, second cherry pick | shares compounds with LAP4-GFP MLPCN | S. cerevisiae LAP4-GFP strain, flow cytometry GFP, 3 h | GFP response vs DMSO, % at 10 µM | 590 tested, 20% active | AID 2621;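 active = GFP signal as percent of the solvent control above about 150%, meaning raised reporter expression, limit read from the data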
# MEP2-GFP pick2 – yeast MEP2-GFP modulation, second cherry pick. shares compounds with LAP4-GFP MLPCN. S. cerevisiae MEP2-GFP strain, flow cytometry GFP, 3 h. GFP response vs DMSO, % at 10 µM. 590 tested, 10% active;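 active = GFP signal above 150% of the solvent control wells, that is a rise of more than half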;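 also: median channel GFP fluorescence of all gated yeast cells per well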
# RPL19A-GFP pick2 – yeast RPL19A-GFP TOR reporter modulation, second cherry pick; shares compounds with LAP4-GFP MLPCN; S. cerevisiae RPL19A-GFP strain, flow cytometry GFP, 3 h; stronger effect = lower value; 100% means same as DMSO wells; GFP response vs DMSO, % at 10 µM; 590 tested, 3% active;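 active = under 65% GFP response relative to DMSO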;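 also: median GFP channel fluorescence per well over the all cells gate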
# CIT2 GFP CP2 – second confirmation of modulators of TOR reporter CIT2-GFP in yeast; 590 tested, 8% active; S. cerevisiae CIT2-GFP strain, flow cytometry GFP, 3 h; DMSO control wells read 100%; shares compounds with LAP4-GFP MLPCN; GFP response vs DMSO, % at 10 µM;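 active = GFP response vs DMSO above about 150%, limit read from the data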;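 also: median green fluorescence per well over all gated yeast cells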
# AGP1 GFP CP2 – second confirmation of modulators of TOR reporter AGP1-GFP in yeast | shares compounds with LAP4-GFP MLPCN | S. cerevisiae AGP1-GFP strain, flow cytometry GFP, 3 h | percent response vs DMSO, % at 10 µM | 590 tested, under 10 active;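 active = over 150 percent of DMSO response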;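 also: median GFP channel fluorescence over all cells without mother daughter split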
# s288c autofluor – yeast s288c autofluorescence artifact, counter-screen; shares compounds with LAP4-GFP MLPCN; S. cerevisiae s288c, 520 nm autofluorescence, flow cytometry, 3 h; stronger effect = higher value; zero means same as solvent-only cells; fluorescence change (kMESF span) at 33 µM; 610 tested, under 10 active;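 active = fluorescence span over the dose series, or activity score, above about 33, limit read from the data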
# s288c autofl DR – counter-screen for autofluorescence of TOR hits in yeast s288c; shares compounds with LAP4-GFP MLPCN; S. cerevisiae s288c parental, compound autofluorescence, flow cytometry, 3 h; fluorescence change (span) at 33 µM; 110 tested, under 10 active;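 active = fluorescence change span, or the activity score built from it, above 25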
# TORC1 bypass gr – stops wildtype yeast growth while TORC1 bypass cells still grow; shares compounds with LAP4-GFP MLPCN; S. cerevisiae BY4741 spot growth rating, 48-72 h; stronger effect = lower value; growth rating (0-3) at 30 µM; 120 tested, under 10 active; AID 504456;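 active = growth rating at most 1 for wild type yeast while the TORC1 bypass strain still grows fully, rated 3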
# Hits are given with their value; n = inactive; x = no result shown; + = active, no number; [ ] = another dose, or the depositor's remark.
SMILES,MEP2 TOR yeast,CIT2 TOR yeast,RPL19A-GFP yeast,LAP4-GFP MLPCN,AGP1-GFP MLPCN,LAP4 cherry2,MEP2-GFP pick2,RPL19A-GFP pick2,CIT2 GFP CP2,AGP1 GFP CP2,s288c autofluor,others
Cc1ccc(CN(C)C(=O)C2CCC(=O)N(C3CCCCCC3)C2)cc1 (stereo not given),n,n,n,n,n,x,x,x,x,x,x,
O=C(CCS(=O)(=O)c1ccc2c(c1)NC(=O)CS2)NCCc1ccccc1,n,n,n,158.8,n,n,n,n,n,n,x,
CSC1=NS(=O)(=O)c2c(C)nn(C)c2S1,n,n,n,154,n,x,x,x,x,x,n,s288c autofl DR=n;TORC1 bypass gr=n
CC(=O)N(C)c1ccc(NC(=O)Cc2cccs2)cc1,n,n,n,n,n,x,x,x,x,x,x,
Cc1ccc(/C=C2/SC(=S)N(C3CCCCC3)C2=O)o1,n,n,n,158,n,x,x,x,x,x,n,
O=C1Nc2ccccc2/C1=C/c1cnc(-c2ccccc2)[nH]1,184,161,n,169,n,n,n,n,n,n,x,
COc1ccc(CCNC2=C(Cl)C(=O)N(CCc3ccc(OC)c(OC)c3)C2=O)cc1OC,n,n,n,n,n,x,x,x,x,x,n,
O=C(CNC(=O)c1ccc(OC(F)F)cc1)Nc1cccc(S(=O)(=O)N2CCCC2)c1,n,n,n,n,n,x,x,x,x,x,x,
COc1ccc(C(=O)NNC(=S)NC(=O)/C=C/c2cccs2)cc1,n,n,n,186.1,n,x,x,x,x,x,n,s288c autofl DR=n;TORC1 bypass gr=n
Cc1ccc(C)c(S(=O)(=O)N2CCCCC2CCNC(=O)C(=O)NCc2ccco2)c1 (stereo not given),n,n,n,n,n,x,x,x,x,x,x,
Clc1cc2cccnc2c2ncccc12,n,n,n,167.9,n,n,n,n,n,n,x,
CCCCc1ccc(N=N/C(C(=O)Nc2ccc(NC(C)=O)cc2OC)=C(/C)O)cc1,n,n,n,n,n,x,x,x,x,x,x,
O=C(NCCc1ccccc1)C1CCC(Cn2c(=O)c3ccccc3n(Cc3cccc(F)c3)c2=O)CC1 (stereo not given),n,n,n,n,n,x,x,x,x,x,x,
COC(=O)/C(=C/c1c[nH]c2ccccc12)NC(C)=O,n,n,n,n,n,x,x,x,x,x,x,
O=C(/C=C/c1cc(Br)ccc1O)c1ccco1,n,n,n,196,n,x,x,x,x,x,n,
COc1ccc(NC(=O)NC2(C(=O)N3CCN(C)CC3)CCCCC2)cc1,n,n,n,n,n,x,x,x,x,x,x,
CC(=O)NCC1CCCN(Cc2cn(-c3ccccc3)nc2-c2ccc3c(c2)OCO3)C1 (stereo not given),n,n,n,192,n,n,n,n,n,n,x,
CSc1nc(N)nc2c1ncn2CC(=O)N1CCN(Cc2c(C)cc(C)cc2C)CC1,n,n,n,n,n,x,x,x,x,x,x,
COc1ccc(-c2cc3cc(C(=O)O)ccn3c2C(=O)c2ccccc2)cc1,n,n,n,150.5,n,x,x,x,x,x,n,
CNc1nc(N)c([N+](=O)[O-])c(Nc2cc(OC)ccc2OC)n1,x,x,x,x,x,x,x,x,x,x,x,s288c autofl DR=n;TORC1 bypass gr=n
Cc1ccc(Cl)cc1NC(=O)CN1C(=O)NC(C)(C2CC2)C1=O (stereo not given),n,n,n,151,n,n,n,n,n,n,x,
COc1ccc(F)cc1C1=CC(=O)C[C@H](c2ccc3c(c2)OCO3)C1,n,n,n,n,n,x,x,x,x,x,x,
CN(C)c1ccc(N=Cc2nc(-c3ccccc3)oc2O)cc1,n,n,n,n,n,x,x,x,x,x,x,
COc1ccc(NC2=C(Cl)C(=O)N(CCc3ccccc3)C2=O)c(OC)c1,n,n,n,n,n,x,x,x,x,x,n,
COc1ccc(N=Cc2nc(-c3ccco3)oc2O)cc1,n,n,n,n,n,x,x,x,x,x,x,
SMILES,MEP2 TOR yeast,CIT2 TOR yeast,RPL19A-GFP yeast,LAP4-GFP MLPCN,AGP1-GFP MLPCN,LAP4 cherry2,MEP2-GFP pick2,RPL19A-GFP pick2,CIT2 GFP CP2,AGP1 GFP CP2,s288c autofluor,others
CCCN(CCC)c1nc(C#N)nc(N(CCC)CCC)n1,n,n,n,n,n,n,n,n,n,n,x,
CC(C)(C)OC(=O)N[C@H](C(=O)OC(C)(C)C)c1ccc2c(c1)OCO2,n,n,n,n,n,x,x,x,x,x,x,
CC(C)NC(=O)CN1CCC(c2nc3ccccc3[nH]2)CC1,n,n,n,n,n,x,x,x,x,x,x,
Brc1ccc(-c2ccc(C3Nc4cccc5cccc(c45)N3)o2)cc1,n,n,n,155,n,n,n,n,n,n,x,
O=C1CCN(S(=O)(=O)c2ccccc2)CCN1CCOCc1ccc(F)cc1,190,n,n,179,n,n,n,n,n,n,n,
COC(=O)c1ccccc1Oc1ccc(NC(=O)CCCl)cc1,n,n,n,n,n,x,x,x,x,x,x,
CC(NC(=O)COC(=O)c1c[nH]c2ccccc12)c1ccccc1 (stereo not given),n,n,n,n,n,x,x,x,x,x,x,
Cc1nn(C)c(C)c1N1C(=O)c2cccc3c(Br)ccc(c23)C1=O,n,n,n,n,n,x,x,x,x,x,n,
CCN(CC)C(=O)Cn1cc(S(=O)(=O)CC(=O)Nc2ccc3c(c2)OCCO3)c2ccccc21,n,n,n,n,n,x,x,x,x,x,x,
CCC(C)/C(C)=N/NC(=O)c1ccc(COc2ccc(Cl)c(C)c2)cc1 (stereo not given),n,n,n,206,n,n,175,n,n,n,n,
COC(=O)CCN(C(=O)C1C2CC3CC(C2)CC1C3)c1ccccn1 (stereo not given),n,n,n,154,n,n,n,n,n,n,x,
Cc1oc2c(c1C(=O)O)C(=O)c1ccccc1C2=O,n,n,n,156.3,n,n,n,n,n,n,x,
CC1=CN2C(=N)/C(=C/c3ccc([N+](=O)[O-])o3)C(=O)N=C2S1,+,n,n,863,n,+,+,n,+,243,x,
